{"source": "PubChem BioAssay (NCI)", "note": "Compounds without any hit were thinned out: in the full panel of roughly 79,000, 15% have a hit. A number with no mark means an inactive call. The source made the active and inactive calls. Rule as the data show it: active = growth inhibition above about 70%; inactive = the rest.", "data": [{"assay": "NCI Yeast Anticancer Drug Screen. Data for the bub3 strain (AID 167)", "details": "S. cerevisiae bub3 mutant strain, at 50.0 µM, active compounds read high", "protocol": "Growth inhibition of yeast strains with defined genetic alterations is measured as a screen for potential anti-cancer activity. Selected strains with alterations in DNA damage repair or cell cycle control were exposed to compounds and growth inhibition was measured relative to vehicle treated controls. The strain used in this assay is bub3", "values": [{"smiles": "CN(C)[C@@H]1C(=O)C(C(N)=O)=C(O)[C@]2(O)C(=O)C3C(=O)c4c(O)ccc(Cl)c4[C@](C)(O)[C@H]3C[C@@H]12", "note": "(stereo not given in full)", "growth inhibition": "3.15%"}, {"smiles": "Oc1cc(N2CC2)c(O)cc1N1CC1", "growth inhibition": "-1.75%"}, {"smiles": "CC(C)OP(=O)(OCCCO)C(Cl)Cl", "note": "(stereo not given)", "growth inhibition": "3.75%"}, {"smiles": "N#CC1OC1c1cccnc1", "note": "(stereo not given)", "growth inhibition": "29.3%"}, {"smiles": "COc1ccc2nc3c4ccccc4scc-3c2c1", "growth inhibition": "99.2% (active)"}, {"smiles": "O=N[O-].O=N[O-].[Co].[NH-]CC[N-]CCO.[NH-]CC[N-]CCO", "growth inhibition": "5.7%"}, {"smiles": "CCC[CH2][Sn]([Cl])([Cl])[CH2]CCC.c1ccncc1", "growth inhibition": "98.2% (active)"}, {"smiles": "CN(C)CCNc1nc2c(no[n+]2[O-])c2ccccc12", "growth inhibition": "3.35%"}, {"smiles": "CCCCC(CC)CC1C(=O)NC(=S)NC1=O", "note": "(stereo not given)", "growth inhibition": "-0.05%"}, {"smiles": "Cc1c[nH]c2c1C13CC1CN(C(=O)c1cc4cc(NC(=O)c5cc6ccccc6o5)ccc4[nH]1)C3=CC2=O", "note": "(stereo not given)", "growth inhibition": "90.2% (active)"}, {"smiles": "CC(=O)N(N=O)c1cc(Cl)ccc1Cl", "growth inhibition": "-5.5%"}, {"smiles": "CCCCCC(C)C1C(=O)NC(=O)NC1=O", "note": "(stereo not given)", "growth inhibition": "7.8%"}, {"smiles": "CCOP(=O)(OCC)/C(C#N)=C/c1nccn1C", "growth inhibition": "24.1%"}, {"smiles": "N#Cc1ccc(/C=C/C(=O)O)cc1", "growth inhibition": "-9.9%"}, {"smiles": "Cc1ccc(NC(=O)C(=O)C2C(=O)NC(=O)NC2=O)c(C)c1", "growth inhibition": "15.9%"}, {"smiles": "COc1cccc(C2CC(=O)c3cccn32)c1", "note": "(stereo not given)", "growth inhibition": "-5.25%"}, {"smiles": "CNC(=O)Oc1ccc(Br)cc1Br", "growth inhibition": "10.9%"}, {"smiles": "CC(Oc1ccc([N+](=O)[O-])cc1Cl)C(=O)Nc1ccc(S(=O)(=O)F)cc1", "note": "(stereo not given)", "growth inhibition": "0.2%"}, {"smiles": "CCCCCCCCCCCCCCCCCC(=O)[O][Pb]([CH3])([CH3])[CH3]", "growth inhibition": "2.8%"}, {"smiles": "O=C(Nc1cccc(S(=O)(=O)F)c1)c1cccc([N+](=O)[O-])c1", "growth inhibition": "95.6% (active)"}, {"smiles": "[CH3][Sb]1([Br])[CH2]CC[CH2]1", "growth inhibition": "-11.8%"}, {"smiles": "S=C(N/N=C\\c1cccc(I)c1)NC1CN2CCC1CC2", "note": "(stereo not given)", "growth inhibition": "3.2%"}, {"smiles": "COCC1OC2OC3C(COC)OC(OC4C(COC)OC(OC5C(COC)OC(OC6C(COC)OC(OC7C(COC)OC(OC8C(COC)OC(OC1C(O)C2O)C(O)C8O)C(O)C7O)C(O)C6O)C(O)C5O)C(O)C4O)C(O)C3O", "note": "(stereo not given) (tested in a mixture with another compound)", "growth inhibition": "-18.8%"}, {"smiles": "CN(C)C(=O)C(CC[N+](C)(C)C)(c1ccccc1)c1ccccc1", "growth inhibition": "-3.9%"}, {"smiles": "N.N.NC(CS)C(=O)[O-].NC(CS)C(=O)[O-].[Pt+4]", "note": "(stereo not given)", "growth inhibition": "-12.8%"}, {"smiles": "Nc1ccc2c(c1)[O][Sn]([c]1ccccc1)([c]1ccccc1)[O]C2=O", "growth inhibition": "88.1% (active)"}, {"smiles": "CC(C)COC(=O)Cc1ccccc1", "growth inhibition": "-0.55%"}, {"smiles": "CCN1C(=O)CC(=O)N(CC)C1=S", "growth inhibition": "8.45%"}, {"smiles": "C1CN([PH+](N2CC2)N2CC2)CCO1.C1CN([PH+](N2CC2)N2CC2)CCO1.[Cl][Pt][Cl]", "growth inhibition": "-3.35%"}, {"smiles": "O=C1Nc2ccccc2C12CNCS2", "note": "(stereo not given)", "growth inhibition": "-12.8%"}, {"smiles": "COc1ccc(C)cc1C(CC(=O)O)CC(=O)N(CCCl)CCCl", "note": "(stereo not given)", "growth inhibition": "-1.95%"}, {"smiles": "C=[CH][Sn]([Cl])([Cl])[CH]=C.CN(C)P(=O)(N(C)C)N(C)C", "growth inhibition": "53.3%"}, {"smiles": "CCOC(OCC)c1ccc2c(c1)OCO2", "growth inhibition": "-0.05%"}, {"smiles": "O=C(NCCO)c1cc([N+](=O)[O-])cc([N+](=O)[O-])c1", "growth inhibition": "-11.7%"}, {"smiles": "NC(=O)c1cc([N+](=O)[O-])c(N(CCCl)CCCl)c([N+](=O)[O-])c1", "growth inhibition": "-1.55%"}, {"smiles": "C1=CC2C=CC(C=C1)[PH+]2c1ccccc1.C1=CC2C=CC(C=C1)[PH+]2c1ccccc1.[C-]#[O+].[C-]#[O+].[C-]#[O+].[Fe]", "note": "(stereo not given)", "growth inhibition": "10.6%"}, {"smiles": "O=[N+]([O-])c1cccc(C(Cl)Cl)c1", "growth inhibition": "12.1%"}, {"smiles": "CCCCCCNC1C=CCC1", "note": "(stereo not given)", "growth inhibition": "5.15%"}, {"smiles": "CNC(=O)Oc1cccc2c(OC3OC(CO)C(O)C(O)C3O)cccc12", "note": "(stereo not given)", "growth inhibition": "2.05%"}, {"smiles": "COC(=O)C1(O)c2ccccc2N=C2C1CCN2C", "note": "(stereo not given)", "growth inhibition": "6.3%"}]}]}
